# Results as given in PubChem BioAssay AID488969 (Vanderbilt High Throughput Screening Facility, 2010).
# Over roughly 110,000 compounds, “z-score” has its median near -0.1; the highest 2% begin near 2. The list comes from a sample in which the highest values are over-represented; it also holds similar structures and randomly drawn compounds. Active and inactive are the calls of the source.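 How the source made its calls: active means z-score in the third read window above 3 or below -3; inactive means the rest.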
# Molecular target: Metabotropic glutamate receptor 8 (Rattus norvegicus) (UniProt P70579)
# Sequence (P70579 whole entry, looked up): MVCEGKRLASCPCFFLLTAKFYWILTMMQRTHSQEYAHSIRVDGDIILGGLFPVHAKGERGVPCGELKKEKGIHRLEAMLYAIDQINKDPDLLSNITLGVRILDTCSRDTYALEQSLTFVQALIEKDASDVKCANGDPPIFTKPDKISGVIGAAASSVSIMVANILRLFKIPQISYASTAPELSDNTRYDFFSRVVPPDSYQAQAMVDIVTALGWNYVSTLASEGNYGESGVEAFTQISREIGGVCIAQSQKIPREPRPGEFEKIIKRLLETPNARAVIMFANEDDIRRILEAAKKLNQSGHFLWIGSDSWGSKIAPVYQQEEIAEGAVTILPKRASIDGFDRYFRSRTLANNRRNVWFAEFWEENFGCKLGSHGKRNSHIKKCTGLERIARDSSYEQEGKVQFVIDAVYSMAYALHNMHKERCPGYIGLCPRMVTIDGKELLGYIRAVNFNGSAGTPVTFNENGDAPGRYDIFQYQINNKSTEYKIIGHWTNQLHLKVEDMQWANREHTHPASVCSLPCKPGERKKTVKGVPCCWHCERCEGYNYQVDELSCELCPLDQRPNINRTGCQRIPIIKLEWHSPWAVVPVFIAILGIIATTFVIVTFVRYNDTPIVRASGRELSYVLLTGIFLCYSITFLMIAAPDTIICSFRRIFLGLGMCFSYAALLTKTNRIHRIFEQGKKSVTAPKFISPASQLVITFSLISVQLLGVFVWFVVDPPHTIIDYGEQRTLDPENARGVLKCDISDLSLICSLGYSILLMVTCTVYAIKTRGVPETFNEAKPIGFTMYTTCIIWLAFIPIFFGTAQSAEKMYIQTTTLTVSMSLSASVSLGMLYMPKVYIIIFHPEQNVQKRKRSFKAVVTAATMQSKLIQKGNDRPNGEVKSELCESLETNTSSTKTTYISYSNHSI
# Assay: mGluR8 Gi/Go-coupled signaling modulation – cell-based, rat, thallium flux, HTS, primary screen (AID 488969)
# Settings: HEK293 rat mGluR8, GIRK (G protein-gated inwardly rectifying potassium channel) thallium flux, FluoZin2; at 10 µM; stronger effect = higher value; submaximal glutamate (EC20) added with thallium
row,SMILES,z-score
1,COc1ccc(CSc2cccc3cccnc23)cc1[N+](=O)[O-],0.224
2,CC1=NN(C(=O)Cc2ccc(C)cc2)C(O)(c2cccnc2)C1 (configuration not stated),0.145
3,C=CCn1c(SCC(=O)c2cc(C)n(CCOC)c2C)nc2sc(C)c(C)c2c1=O,-0.255
4,Cc1ccc(Cn2c(=N)n(CC(O)c3ccco3)c3ccccc32)cc1 (configuration not stated),1.09
5,O=C(NCC(=O)N1CCN(c2ncccn2)CC1)c1cccs1,0.235
6,Cc1ccc(S(=O)(=O)c2nc(C(C)(C)C)oc2N2CCOCC2)cc1,-0.0758
7,O=C(CSc1cnc2ccccc2n1)NC1CCCC1,-0.494
8,Cn1c(-c2ccc(C(C)(C)C)cc2)n[nH]c1=S,1.92
9,CCc1cccc(OCC(=O)Nc2ccc(S(=O)(=O)Nc3onc(C)c3C)cc2)c1,-0.0589
10,COc1ccc2c(c1)c1ncn(CCN3CCNCC3)c(=O)c1n2C,-0.141
11,CCc1cccc(NC(=O)C2CCCC2)c1,0.366
12,O=C(NCC1CCCO1)c1sc2ccccc2c1Cl (configuration not stated),-0.467
13,CCOC(=O)c1cnc2cc3c(cn2c1=O)CCCC3,0.699
14,Cc1oc(-c2ccc(Cl)cc2)nc1CN1CCC(C(=O)N2CCN(Cc3ccccc3)CC2)CC1,0.0945
15,c1cncc(C(c2nnnn2C2CCCC2)N2CCN(Cc3ccc4c(c3)OCO4)CC2)c1 (configuration not stated),0.0897
16,Cc1cc(C(=O)NCCCC(=O)O)c(C)o1,-0.154
17,O=C(COc1ccc(CO)cc1Cl)Nc1ccc(F)cc1,0.647
18,C#CC1(O)CC(C)N(C)C(C)C1 (configuration not stated),-0.0403
19,CC(/C=N/NC(=O)c1cc(-c2ccccc2)nc2ccccc12)=C\c1ccco1,-0.0414
20,CCC(C(=O)OC)n1cnc2c(nnn2-c2ccc(OC)cc2)c1=O (configuration not stated),-0.912
21,Cc1cc(=O)oc2cc(OCC(=O)Nc3nnc(CC(C)C)s3)ccc12,-0.0633
22,CC(C)NS(=O)(=O)c1ccc(OCC(=O)Nc2ccc3c(c2)OCO3)c(Cl)c1,3.09 (active)
23,CN(C(=S)Nc1ccc(SC(F)F)cc1)c1ccc(O)cc1,0.142

row,SMILES,z-score
1,CC(C)Cn1c(=O)c(C2=NS(=O)(=O)c3ccccc3N2)c(O)c2ccccc21,5.83 (active)
2,NC(=O)N1CCN(C(=O)c2ccco2)CC1,0.536
3,COC(=O)c1ccccc1NC(=O)c1cc(-c2ccc(O)cc2)on1,-0.322
4,O=C(NNC(=S)Nc1ccc(F)cc1)c1ccccc1OC(F)F,-0.00644
5,COc1cc(CN2CCN(c3cccc(Cl)c3)CC2)cc(OC)c1OC,-0.348
6,CCOC(=O)c1sc(NC(=O)CN2CCCC2)c(C(=O)OCC)c1C,-0.225
7,CC(=O)OC1COC(n2ccc3cc([N+](=O)[O-])ccc32)C(OC(C)=O)C1OC(C)=O (configuration not stated),0.0746
8,COC1CCCCC1Nc1cc(C)cc(C)c1 (configuration not stated),-0.0687
9,O=C(CCCc1nc(-c2ccc(Cl)cc2)no1)N1CCOCC1,3.9 (active)
10,O=C(CSc1c[nH]c2ccccc12)NCC1CCCO1 (configuration not stated),-0.0605
11,Clc1ccccc1-c1ccc(/C=N/n2cnnc2)o1,0.334
12,CCOC1CC(C)(C)NC(=S)N1 (configuration not stated),-0.234
13,COc1ccc(S(=O)(=O)n2nc(-c3ccc(Cl)cc3)cc2N)cc1OC,-0.0966
14,Cc1cccc(OCC(=O)Nc2ccccc2N2CCCCC2)c1,0.378
15,O=S(=O)(Nc1cc(Cl)ccc1N1CCCCC1)c1cccs1,7.03 (active)
16,CCc1ccc(C(C)NC(=O)c2cc(C)oc2C)cc1 (configuration not stated),-0.386
17,CCCN(Cc1ccccc1)C(=S)Nc1cccc(C(F)(F)F)c1,-0.985
18,Cc1ccc(/C=N\NC(=O)c2cc([N+](=O)[O-])cc([N+](=O)[O-])c2)o1,4.57 (active)
19,O=C(NNC(=S)Nc1cccc(C(F)(F)F)c1)c1ccccc1Cl,0.86
20,Cc1cccc(C(=O)NC(=S)Nc2ccc(S(=O)(=O)N3CCCCC3)cc2)c1,-0.0168
21,COc1ccc(C(=O)C(c2ccccc2)N2CCOCC2)cc1 (configuration not stated),2.44
22,CCCCn1c(SCC(=O)N2CCOCC2)nnc1-c1ccoc1C,1.9
23,C=CCOn1c(=O)c(-c2cccs2)[n+]([O-])c2ccccc21,3.49 (active)

row,SMILES,z-score
1,CCC(C)NC(=O)COc1ccc(Br)c(C)c1 (configuration not stated),0.482
2,CC1CCc2c(sc(NC(=O)CN3CCN(C(=O)c4ccco4)CC3)c2C#N)C1 (configuration not stated),0.101
3,Cc1ccc(C)n1-c1ccc(C(=O)NCC2CCCO2)cc1 (configuration not stated),-0.25
4,Cc1ccc2cccc(NC(=S)NC(=O)c3ccccc3)c2n1,1.02
5,COc1cccc(CNC(=O)CN(c2cc(C)cc(C)c2)S(=O)(=O)c2c(C)noc2C)c1,2.13
6,CCC1(c2ccccc2)NC(=S)N(c2cccc(C)c2C)N1 (configuration not stated),1.26
7,CCOC(=O)c1c(CN2CCN(Cc3ccccc3)CC2)n(C)c2cc(Br)c(OC)cc12,0.132
8,O=c1c2ccccc2[nH]c(=S)n1CCN1CCN(Cc2ccccc2)CC1,7.91 (active)
9,O=C(Nc1ccc(N2CCOCC2)cc1N1CCOCC1)c1cccs1,-0.508
10,CC(NC(=O)C1CCN(S(=O)(=O)c2cc([N+](=O)[O-])ccc2Cl)CC1)c1ccccc1 (configuration not stated),-0.238
11,COc1ccc(C(=O)NC(=S)Nc2nc(C)c(C(=O)N(C)C)s2)cc1,-0.0547
12,O=C(CNc1n[nH]c(=O)[nH]c1=O)N/N=C/c1cccnc1,-0.114
13,CCn1c(=O)c(C(=O)NCCCO)c(O)c2ccccc21,3.51 (active)
14,O=c1c2ccccc2[nH]c(=S)n1CC1CCCO1 (configuration not stated),0.302
15,Cc1sc2nc(C(C)C)nc(SCC(=O)N3c4ccccc4CC3C)c2c1C (configuration not stated),10.2 (active)
16,COc1ccc(C(=O)NC(=S)N2CCCCC2)cc1,3.44 (active)
17,C=C(C)Cn1c(=S)[nH]c2ccccc2c1=O,-0.0946
18,CCC(=O)Nc1nnc(CSCc2ccc(F)cc2)s1,0.0266
19,O=C(CSc1ccccc1Cl)NC1CCCc2ccccc21 (configuration not stated),-0.386
20,COc1ccc(NC(=O)C(=O)NNC(=O)c2cccs2)cc1,7.11 (active)
21,COC(=O)Cn1c(CN2CCc3ccccc3C2)nc2c1c(=O)n(C)c(=O)n2C,5.81 (active)
22,CCCOc1ccc(C(=O)N2CCN(c3ccc(N)cc3Cl)CC2)cc1,-0.235
23,COc1ccc(NC(=O)CSc2ccc(-c3ccccn3)nn2)cc1OC,-0.397

row,SMILES,z-score
1,COc1ccc(/C=N/OCC(=O)Nc2nc3ccccc3s2)cc1,-0.132
2,CCOc1ccc(C(=O)NC(=S)N(Cc2ccccc2)Cc2ccccc2)cc1,11.7 (active)
3,COc1ccc(C(=O)N2CCCc3ccccc32)cc1,-0.672
4,COc1cc(C(=O)OCC(=O)c2c[nH]c3ccccc23)ccc1OCC(=O)N1CCOCC1,0.0746
5,Cc1ccc(S(=O)(=O)NCC(C)NS(=O)(=O)c2ccc(C)cc2)cc1 (configuration not stated),2.8
6,CSc1nccc(Oc2ccc(C#N)cc2)n1,-0.172
7,O=C(O)CCCC(=O)Nc1ccc(Br)cc1,0.0741
8,COc1ccc(-c2nnc(NC(=O)c3ccc(S(=O)(=O)N4COCC4(C)C)cc3)o2)cc1,1.22
9,Cc1cc(C(=O)COC(=O)Cc2n[nH]c(=O)c3ccccc23)c(C)n1-c1ccc2c(c1)OCCO2,-0.104
10,O=C(COc1ccccc1Cl)NC(=O)NC1CCCC1,0.502
11,CCCc1cc(-c2nc(-c3ccc(Br)cc3)cs2)ccn1,0.0465
12,CCn1c(SCC(=O)Nc2cccc(C(C)=O)c2)nnc1C(C)C,2.28
13,N#CC1(P(=O)(c2ccccc2)c2ccccc2)CC1,-0.0596
14,Cc1ccsc1C(=O)NNC(=O)Nc1ccc(Cl)c(Cl)c1,-0.13
15,COCCCNCCCOc1ccc(C)cc1Br,-0.00352
16,Cc1nn2c(-n3ccnc3C)c3c(nc2c1-c1ccccc1)CCC3,-0.311
17,O=C(Nc1ccc(F)c(F)c1)NC1CCCCC1,3.01 (active)
18,CC(/C=N/NC(=O)c1ccncc1)=C\c1ccc(C(C)C)cc1,-0.0873
19,COc1ccc2c(c1)c(=O)cc(-c1ccccc1)n2C,-0.0758
20,O=C(Nc1ccncc1)Nc1ccccn1,-0.133
21,CCOC(=O)CN1C(c2ccccc2O)Nc2ccc(Br)cc2C1c1ccccc1 (configuration not stated),-0.45
22,COc1ccc(-c2nnc(NC(=O)C3=COCCO3)o2)cc1,0.731
23,CCOC(=O)N1CCC(N(C(=O)Nc2ccc(Cl)c(Cl)c2)C(C)CC)CC1 (configuration not stated),-0.099

row,SMILES,z-score
1,CCOc1cc(C)c(S(=O)(=O)NC2CCCCC2)cc1C,-0.571
2,Cc1cc(=O)[nH]c(SCC(=O)C23CC4CC(CC(C4)C2)C3)c1C#N,-0.0485
3,Cn1c(NC(=O)c2cccs2)c(-c2cccs2)c(=O)c2ccccc21,0.899
4,CC(C)C[C@H](NC(=O)NCCc1ccc(Cl)cc1)C(=O)O,2.58
5,CC(CCc1ccccc1)NC(=O)COC(=O)C1=COCCO1 (configuration not stated),0.664
6,Cc1c([N+](=O)[O-])cc(C(=O)Oc2ccc(Br)cc2C(=S)N2CCCCC2)cc1[N+](=O)[O-],3.58 (active)
7,COc1ccc(Nc2nc(N)nc(CSc3nnc(N)s3)n2)cc1,-0.571
8,O=C1C(=O)N(CNc2cccnc2)c2ccccc21,-0.21
9,CCCCNc1ccc2nsnc2c1[N+](=O)[O-],-0.137
10,Oc1[nH]c2ccccc2c1/C=N/c1nccs1,2.09
11,CC(C)(C)c1ccc2c(c1)C(=O)c1ccccc1C2=O,-0.283
12,COc1ccc(N2CCN(C(=O)CSc3nnc4n3C(C)(C)Cc3ccccc3-4)CC2)cc1,-0.642
13,Cc1cc(C)n(-c2nc(NCCC(C)C)c3c4c(sc3n2)COC(C)(C)C4)n1,-0.867
14,CCOC(=O)c1[nH]cnc1C(=O)NC1CCCCC1,-0.225
15,O=C(CCCCCNc1nc(=S)[nH]c2ccccc12)NCCc1ccccc1,0.302
16,CCOc1cc(-c2cc(-c3ccc(C)cc3)nc(N)c2C#N)ccc1O,-0.244
17,NCCCCCc1nnc(SCc2ccc(Cl)c(Cl)c2)o1,0.93
18,CC(=C1C(=O)c2ccccc2C1=O)N1CCN(C/C=C/c2ccccc2)CC1,2.04
19,Cc1cccc(OCC(=O)Nc2ccccc2C(=O)N2CCOCC2)c1,-0.0499
20,COc1ccc(OC)c(N(CC(=O)NCc2cccnc2)S(C)(=O)=O)c1,0.361
